According to PubChem BioAssay (NCATS):
Inconclusive results are not listed. Activity calls are given as the source filed them. Calls follow the shape of the dose curve; as a rule, active = well fitted curve in the direction sought with a large enough effect; inconclusive = small, poorly fitted or top-dose-only effect, or another doubt; inactive = no such curve, though single readings can be large or run the other way.

target: Thioredoxin reductase 1, cytoplasmic (Rattus norvegicus) (UniProt O89049); experiment: qHTS Assay for Substrates of Mammalian Selenoprotein Thioredoxin Reductase 1 (TrxR1) (AID 488772); conditions: purified TrxR1, NADPH consumption substrate assay; series mostly up to 57.1 µM; activity change, negative = NADPH consumption: at the top concentration;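 also: 0% is about no effect; a drop in NADPH fluorescence below the no-compound background marks a TrxR1 substrate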
Text: The selenoprotein thioredoxin reductase (TrxR; EC 1.8.1.9) is a FAD containing homodimeric pyridine nucleotide-disulfide oxidoreductase with many cellular roles. Together with NADPH and its prime substrate thioredoxin (Trx), the enzyme forms the core of the Trx system. The mammalian Trx system exerts a wide spectrum of functions including redox regulation, antioxidant defense, regulation of transcription factors as well as support of cell growth and replication. Many of these functions involve the reduction of Trx, which may subsequently reduce a number of different substrates including ribonucleotide reductase, peroxiredoxins or NFkB. Mammalian TrxR itself also has a broad substrate specificity, reducing both protein and non-protein substrates, including low molecular weight compounds such as dehydroascorbate, lipoic acid, ubiquinone, and juglone. In addition, several drugs in clinical use for anticancer treatment are indeed known to target TrxR1.
This BioAssay is a validation of an NADPH fluorescence-based, dual-purpose qHTS rTrxR1 assay designed to find potential inhibitors and substrates of rTrxR1. For this particular BioAssay, actives are potential substrates. See related BioAssay for inhibitors data deposition.
Assay protocol: 2 uL of reagents (buffer in column 4 as negative control and 90 nM rTrxR1 in columns 1-3 and 5-48) were dispensed into Greiner black solid-bottom 1,536-well assay plates, followed by 1 uL of NADPH (400 uM final concentration) to each well. The plates were centrifuged at 1000 rpm for 15 seconds and subsequently incubated for 5 min at room temperature (~22 deg C) to allow for rTrxR1 reduction. Compounds (23 nL) were then transferred via Kalypsys pin tool equipped with 1536-pin array (10 nL slotted pins, V&P Scientific, San Diego, CA). In addition, a duplicate 2-fold serial dilution of the control compounds auranofin, a known gold-based TrxR1 inhibitor, and juglone (5-hydroxy-1,4-naphthoquinone), a natural TrxR1 substrate, were pin-transferred to columns 2 and 3, respectively. After incubation for 15 min at room temperature (~22 deg C), 1 uL of selenite (400 uM final concentration) were dispensed to each well. The plate was immediately transferred to a ViewLux high-throughput CCD imager (PerkinElmer), wherein kinetic measurements of NADPH fluorescence (Ex 340 nm, Em 450 nm) were acquired (8 minute kinetic read, see Table 1). Read 1 was utilized to assess the capacity of a compound to serve as an rTrxR1 substrate, i.e. a decrease in NADPH fluorescence compared to the no-compound background is an indication of a substrate behavior for that particular compound. For inhibitory activity of a compound, delta values, computed as the difference in fluorescence intensity between the first and last reads of an 8-minute time kinetic window, were used. All reagents were diluted in an assay buffer consisting of 50 mM Tris-HCl, pH 7.5, 2 mM EDTA, and 0.01% Tween-20.
Throughout the screen, reagent bottle and all liquid lines were made light-tight to minimize reagent degradation. All screening operations were performed on a fully integrated robotic system (Kalypsys, San Diego, CA) containing one RX-130 and two RX-90 anthropomorphic robotic arms (Staubli, Duncan, SC). Library plates were screened starting from the lowest and proceeding to the highest concentration, and a 'double-pinning' step of the highest concentration was required to access higher concentrations of compounds. Vehicle-only plates, with DMSO being pin-transferred to the columns 5-48, were inserted uniformly at the beginning and the end of each library in order to monitor and record any shifts in the background, which can be affected by reagent dispensers or loss in enzyme activity over time. Screening data were corrected, normalized, and concentration-effect relationships were derived by using publicly-available curve fitting algorithms developed in-house (http://ncgc.nih.gov/pub/openhts).

Chain of Thioredoxin reductase 1, cytoplasmic (Rattus norvegicus) (O89049 whole entry, looked up): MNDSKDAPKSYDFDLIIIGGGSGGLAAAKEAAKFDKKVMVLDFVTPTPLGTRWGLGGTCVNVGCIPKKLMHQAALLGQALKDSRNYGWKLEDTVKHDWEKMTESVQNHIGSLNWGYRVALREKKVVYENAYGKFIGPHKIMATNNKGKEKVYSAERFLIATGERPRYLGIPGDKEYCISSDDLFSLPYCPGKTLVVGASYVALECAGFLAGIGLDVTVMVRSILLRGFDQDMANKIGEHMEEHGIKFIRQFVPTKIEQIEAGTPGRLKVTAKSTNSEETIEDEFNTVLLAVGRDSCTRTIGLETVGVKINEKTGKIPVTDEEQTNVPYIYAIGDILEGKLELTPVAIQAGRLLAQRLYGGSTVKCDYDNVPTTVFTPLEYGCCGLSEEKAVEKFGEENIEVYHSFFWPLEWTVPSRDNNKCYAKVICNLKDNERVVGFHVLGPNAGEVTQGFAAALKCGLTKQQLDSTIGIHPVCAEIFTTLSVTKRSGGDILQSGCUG

Row | Structure (SMILES) | activity change, negative = NADPH consumption
1 | COc1ccccc1N1CCN(CCN(C(=O)c2ccc(I)cc2)c2ccccn2)CC1 | -9.87% (inactive)
2 | O=C(Nc1cccc(C(=O)Nc2ccc(S(=O)(=O)O)c3cc(S(=O)(=O)O)cc(S(=O)(=O)O)c23)c1)Nc1cccc(C(=O)Nc2ccc(S(=O)(=O)O)c3cc(S(=O)(=O)O)cc(S(=O)(=O)O)c23)c1 | -6.99% (inactive)
3 | NC(=S)c1ccc[n+]([C@@H]2O[C@@H](COP(=O)([O-])OP(=O)(O)OC[C@H]3O[C@@H](n4cnc5c(N)ncnc54)[C@H](OP(=O)(O)O)[C@@H]3O)C(O)C2O)c1 (stereo not given in full) | -5.95% (inactive)
4 | C=CC(N)CCC(=O)O (stereo not given) | 0.72% (inactive)
5 | S=C(S)OC1CC2CC1C1CCCC21 (stereo not given) | -3.47% (inactive)
6 | CC(C)NCC(O)COc1cccc2ccccc12 (stereo not given) | -8.95% (inactive)
7 | Cc1ccc(S(=O)(=O)/C=C/C#N)cc1 | -2.25% (inactive)
8 | CN(C)CCCO[C@@H]1[C@H]2OC(C)(C)O[C@H]2O[C@@H]1[C@H](O)CO | -13.1% (inactive)
9 | COc1cc(OC)c(/C=C2/C(=O)Nc3ccccc32)c(OC)c1 | -14.4% (inactive)
10 | Nc1ncnc2c1c(I)cn2[C@@H]1C[C@H](N)[C@@H](O)[C@H]1O | -6.25% (inactive)
11 | N#C/C(=C\c1ccc(O)c(O)c1)C(=O)NCc1ccccc1 | -12.8% (inactive)
12 | N#C/C(=C\c1ccc(O)c(O)c1)C(=O)NCCCc1ccccc1 | -15.6% (inactive)
13 | NC[C@H]1O[C@@H](n2cnc3c(N)ncnc32)[C@H](O)[C@@H]1O | 1.08% (inactive)
14 | CSc1nc(N)c2ncn([C@@H]3O[C@H](COP(=O)(O)OP(=O)(O)OP(=O)(O)O)[C@@H](O)[C@H]3O)c2n1 | 3.97% (inactive)
15 | CN(C)C(N)=NCCC[C@H](N)C(=O)O | -0.835% (inactive)
16 | C=CC(=O)c1ccc(CCCCCC)cc1 | -2.08% (inactive)
17 | CN1CCc2cccc3c2C1Cc1ccc(O)c(O)c1-3 (stereo not given) | -0.453% (inactive)
18 | CCCCCCCCCCCCCCCCCC(=O)NCC(COP(=O)([O-])OCC[N+](C)(C)C)OCC (stereo not given) | -4.59% (inactive)
19 | CO/S(=N\S(=O)(=O)c1ccc(Cl)cc1)c1ccc([N+](=O)[O-])cc1 (stereo not given) | -8.44% (inactive)
20 | NO | -0.528% (inactive)

Row | Structure (SMILES) | activity change, negative = NADPH consumption
21 | CCOC(=O)C1=C(C)NC(C)=C(C(=O)OCC)C1c1c(F)c(F)c(F)c(F)c1F | -1.91% (inactive)
22 | NCC1OC(O[C@H]2[C@H](O)[C@@H](OC3C(O)C(N)CC(N)C3OC3OC(CO)C(O)C(O)C3N)O[C@@H]2CO)C(N)C(O)C1O (stereo not given in full) | -5.45% (inactive)
23 | CN1CCc2cc(O)c(O)cc2C(c2ccccc2)C1 (stereo not given) | -9.12% (inactive)
24 | NCCCCCCCCCCN | -8.7% (inactive)
25 | C[N+](C)(CCCCCC[N+](C)(C)CCCN1C(=O)c2cccc3cccc(c23)C1=O)CCCN1C(=O)c2cccc3cccc(c23)C1=O | 4.94% (inactive)
26 | CCCCCCCCCCCCCCCCCC(=O)OC(CC(=O)O)C[N+](C)(C)C (stereo not given) | 1.38% (inactive)
27 | Nc1ncnc2c1ncn2[C@@H]1O[C@H](COP(=O)(O)OP(=O)(O)OP(=O)(O)OP(=O)(O)OC[C@@H]2O[C@H](n3cnc4c(N)ncnc43)[C@@H](O)[C@H]2O)[C@@H](O)[C@H]1O | -0.445% (inactive)
28 | CN1[C@@H](CC(=O)c2ccccc2)CCC[C@H]1C[C@H](O)c1ccccc1 | -9.43% (inactive)
29 | COc1ccccc1N1CCN(CCCCNS(=O)(=O)c2cccc3c(N(C)C)cccc23)CC1 | 1.91% (inactive)
30 | O=C1NC(=O)/C(=C/c2ccc3nccnc3c2)S1 | -2.14% (inactive)
31 | O=C(O)c1cc(=O)c2ccccc2[nH]1 | 4.32% (inactive)
32 | CC1(C)CCC=[N+]1[O-] | -6.87% (inactive)
33 | CCOC(=O)N1CCN(/[N+]([O-])=N/Oc2ccc([N+](=O)[O-])cc2[N+](=O)[O-])CC1 | -11.9% (inactive)
34 | C[N+](C)(C)CCOP(=O)(O)OP(=O)([O-])OC[C@H]1O[C@@H](n2ccc(N)nc2=O)[C@H](O)[C@@H]1O | -10.1% (inactive)
35 | CCc1c(C(=O)NCCc2ccc(N3CCCCC3)cc2)[nH]c2ccc(Cl)cc12 | -8.35% (inactive)
36 | NCCNC(=O)c1ncsc1-c1cccc(F)c1 | 0.601% (inactive)
37 | N#C/C(=C\c1c[nH]c2ccccc12)C(=O)c1ccc(O)c(O)c1 | -9.12% (inactive)
38 | NC(CCCP(=O)(O)O)C(=O)O (stereo not given) | -1.74% (inactive)
39 | Brc1c(Br)c(Br)c2n[nH]nc2c1Br | -7.02% (inactive)
40 | COc1ccccc1CNCCCCCCNCCCCCCCCNCCCCCCNCc1ccccc1OC | -1.88% (inactive)
